# Compound activity deposited in PubChem BioAssay by National Center for Advancing Translational Sciences (NCATS).
# This is a sample that favours compounds with a hit; in the whole collection about 1.7% have one here.
# GLP-1R inv ag – qHTS of GLP-1 Receptor Inverse Agonists (Inhibition Mode). HEK293 GLP-1R CRE-luciferase, luminescence, 24 h; GLP-1R form is constitutively active. Potency, µM (doses to about 38.3 µM), without a hit: at the top dose activity change, negative = inhibition, actives largely listed as inhibitors. hit rate 1.6% among 410,000. AID 624417, 2012; note: % is set by controls: 0 for no effect and ±100 for the full control effect; nearly all actives have a fitted effect of over 55% in size
# Target sequence (P43220 whole entry, looked up): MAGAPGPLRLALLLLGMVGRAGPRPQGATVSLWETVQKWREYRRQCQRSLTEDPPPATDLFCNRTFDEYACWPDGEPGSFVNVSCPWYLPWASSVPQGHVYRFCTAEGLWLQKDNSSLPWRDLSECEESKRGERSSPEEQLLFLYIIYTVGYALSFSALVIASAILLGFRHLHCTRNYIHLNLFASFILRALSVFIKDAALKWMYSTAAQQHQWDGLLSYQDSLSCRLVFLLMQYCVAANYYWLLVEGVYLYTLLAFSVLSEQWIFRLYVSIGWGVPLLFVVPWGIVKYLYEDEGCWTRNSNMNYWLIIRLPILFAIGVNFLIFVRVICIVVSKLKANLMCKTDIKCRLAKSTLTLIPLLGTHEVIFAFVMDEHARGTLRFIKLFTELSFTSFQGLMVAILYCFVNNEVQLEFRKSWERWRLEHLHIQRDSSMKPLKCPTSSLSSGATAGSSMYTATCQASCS
#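 Using stably transfected HEK293 (constitutively active GLP-1R, cAMP-luciferase reporter), compounds were incubated 24 hr and luciferase measured by luminescence.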
# PTHR1 agonist – qHTS for PTHR1 Agonists: Primary Screen. HEK293 GP2 PTHR1 cells, GloSensor cAMP luminescence, 1 h. Parathyroid hormone/parathyroid hormone-related peptide receptor (Homo sapiens), Q03431. hit rate 0.075% among 410,000. Potency, µM (top dose mostly 115 µM), inactives show at the top dose activation, hits mostly activators; note: nearly all actives have a fitted effect of over 55% in size
#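 HEK-293-derived GP2 cells expressing PTHR1 and a GloSensor cAMP reporter, 3,000/well, plated overnight, given luciferin plus IBMX (each 0.5 mM as added) for 1 h at 37 °C, then compound for 1 h at 37 °C. Luminescence was read after 15 min at room temperature.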
# GLP1R cytotox – qHTS of GLP-1 Receptor Inverse Agonists: Cytotox Screen | HEK293 cAMP-luciferase reporter cells, luminescence, 24 h | Potency, µM (series often up to 38.3 µM), for the others: at the top dose activity change, negative = inhibition, usual class: inhibitors | hit rate 0.13% among 410,000 | AID 624418, 2012;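 note: loss of luciferase light is scored as toxicity; % is set by controls: 0 for no effect and ±100 for the full control effect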
#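 Seeding density was 200 cells/uL; after overnight-length (12 h) culture, 23 nL compounds went on for 24 h at 37 °C. Readout used a luciferase detection reagent, luminescence taken after 12 min at room temperature.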
# GLP1R ag – qHTS of GLP-1 Receptor Agonists; Glucagon-like peptide 1 receptor (Homo sapiens), P43220; HEK293 GLP-1R CRE-luciferase, luminescence, 4-6 h; cells express a hypersensitive GLP-1R form; Potency, µM (doses to about 45.6 µM), for inactives: at the highest dose activation, usual class: activators; hit rate 0.007% among 380,000; AID 624172, 2012; note: % of control where 0% means no effect
# Starred values were filed as active, the others as inactive; i = inactive; ? = inconclusive; · = no result shown; [ ] = remark or other dose. Calls come from the whole dose curve; as a rule, active = well fitted curve in the direction sought with a large enough effect; inconclusive = small, poorly fitted or top-dose-only effect, or another doubt; inactive = no such curve, though single readings can be large; an effect the other way counts as inactive or inconclusive. Potency is the fitted concentration of half-maximal effect.
SMILES,GLP-1R inv ag,PTHR1 agonist,GLP1R cytotox,GLP1R ag
Cc1ccccc1C(=O)Nc1cccc(NC(=O)c2ccc(C(C)(C)C)cc2)c1,7.9µM*,-1%,-15%,·
CCc1ccc2occ(CC(=O)Nc3ccc(C)c(C)c3)c2c1,?,i,11%,·
COc1ccc(OCCCC(=O)Nc2cc(S(=O)(=O)N3CCCCC3)ccc2OC)cc1,-38%,16%,3%,4%
C[C@H]1CCC[C@]2(C)C[C@H]3OC(=O)C(CN4CCCCCC4)[C@H]3C=C12 (stereo partly specified),11µM*,i,?,-7%
CC(NC(=O)c1ccco1)C12CC3CC(CC(C3)C1)C2 (stereo unspecified),10µM*,-49%,1%,-2%
Cc1ccnc(NC(=O)CCC(=O)c2cccs2)c1,5.6µM*,-26%,3%,-5%
Cc1cccc(OCCCC(=O)N2CCCCCC2)c1C,8.9µM*,-6%,0%,21%
Fc1cccc(/C=C2\CCCC3=C2NC(=S)NC3c2cccc(F)c2)c1 (stereo unspecified),10µM*,-46%,-32%,-5%
Cn1ccnc1SCc1cn2cc(Br)ccc2n1,4.5µM*,-13%[57.5 µM],-13%,-21%
Cc1ccc(C)c(NC(=O)CSc2nccn2-c2cccc(C)c2C)c1,13µM*,-68%,5%,·
CCOC(=O)[C@H]1[C@H]2COc3ccc(Br)cc3[C@@H]2N2C(=O)c3cc(Br)ccc3NC(=O)[C@@]12C,2.8µM*,-14%,-49%,-2%
Cc1c(-c2ccccc2)c(=O)oc2c(CN3CCCC3)c(O)ccc12,-8%,i,287%,·
CC(=O)Nc1ccc(-c2csc(NC(=O)Cc3ccccc3F)n2)cc1,?,-44%,-7%,20%
CNC[C@H](O)c1cccc(O)c1,70%,?,13%,?
COc1ccc(-c2cc(C(F)(F)F)nc(SCC(=O)N3CCC(C)CC3)n2)cc1,15%,-18%,-1%,-2%
Cc1ccc(S(=O)(=O)N2CCC(=O)N([C@H](COCc3ccc(Cl)cc3Cl)Cc3ccccc3)CC2)cc1,?,-16%,0%,15%
O=C(N/N=C/c1cn(-c2ccccc2)nc1-c1cccs1)c1ccccc1F,-1%,-7%,?,5%
CCCNc1ncnc2c1c(-c1ccccc1)cn2-c1ccccc1,10µM*,-6%,-4%,·
Cc1cc(C)cc(N(C(=O)c2nsc(Cl)c2Cl)C(C(=O)NC2CCCC2)c2ccc(O)cc2)c1 (stereo unspecified),4µM*,-1%,?,-14%
COC(=O)c1cc(C(=O)N2CCN(c3ncccn3)CC2)cc([N+](=O)[O-])c1,0%,-1%,-5%,7%
COc1cccc(NC(=O)CN(C)C(=O)c2ccc(-c3ccc(Cl)cc3)o2)c1,?,-17%,8%,1%
CC(/C=C1\SC(=S)N(CCC(=O)Nc2ccccc2O)C1=O)=C\c1ccccc1,5.6µM*,i,-4%,-13%
Cc1cc(NC(=O)CN2C(=O)c3cccnc3Sc3ccccc32)ccc1Br,-3%,-2%,5%,·
O=C(NCc1ccc(Cl)cc1Cl)C1CCN(S(=O)(=O)c2ccc3c(c2)OCCCO3)CC1,7.9µM*,-2%,14%,3%
COc1cc(Nc2ccccn2)cc(C(=O)Nc2cccc(C(F)(F)F)c2)c1,11µM*,-25%,?,2%
SMILES,GLP-1R inv ag,PTHR1 agonist,GLP1R cytotox,GLP1R ag
CCOC(=O)C1(CC2CC2)CCN(C(=O)c2cc(OC)nc3ccccc23)CC1,?,-26%,1%,?
CCOC(=O)c1c(-c2ccccc2)oc2ccc(OCC(O)CNCCN(C)C)cc12 (stereo unspecified),5µM*,-9%,?,12%
COc1ccc(OC)c(NC(=O)CN2C(=O)CC(C)Sc3ccccc32)c1 (stereo unspecified),19%,i,1%,12%
S=C(NCc1ccco1)Nc1ccc(Cl)c(Cl)c1,10µM*,i,-11%,0%
O=C(Oc1cccc2cccnc12)c1ccc(Br)o1,-13%,i,-26%,5%
Cc1c(C(=O)NCCN(C)C)oc2c1-c1nn(Cc3ccccc3Cl)cc1CC2,9%,i,1%,·
O=C1C=C(CO)OCC1=O,·,·,·,-1%
COc1ccc(/C=C2\Cc3ccccc3C2=O)cc1OC,86%,-25%,8%,-7%
Clc1ccccc1C(c1ccccc1)(c1ccccc1)n1ccnc1,10µM*,i,-5%,4%
S=C1SCN(Cc2cccs2)CN1Cc1cccs1,?,-14%,?,10%
CCCc1nn2c(=O)cc(COC(=O)c3ccc(NC(=O)COc4ccccc4F)cc3)nc2s1,11%,-38%,-6%,·
CCOC(=O)c1c(-c2ccccc2)oc2ccc(O)c(CN3CCN(C)CC3)c12,3.2µM*,-22%,?,15%
COc1ccc(OC)c(NC(=O)COCc2cc(-c3ccc(F)cc3)on2)c1,-21%,-15%,-4%,·
O=C(CCS(=O)(=O)c1cccc2nsnc12)Nc1ccc(F)cc1,10%,i,5%,0%
Cc1cccc(OCCNC(=O)c2ccc(Oc3ccc(C(F)(F)F)cc3[N+](=O)[O-])cc2)c1,?,-35%,-8%,0%
O=C(CCS(=O)(=O)c1cc2c3c(c1)CCN3C(=O)CC2)NCc1ccc(F)cc1,10%,-19%,1%,·
CC(C)Cn1nc(C(=O)N2CCc3ccccc32)c2ccccc2c1=O,11µM*,-18%,6%,2%
S=C1NC2=C(CCC/C2=C\c2ccc(Cl)cc2)C(c2ccc(Cl)cc2)N1 (stereo unspecified),7.9µM*,-49%,-26%,-1%
CC(C)N=C(NS(=O)(=O)c1ccccc1)C(Cl)(Cl)Cl,4µM*,-17%,?,-7%
COc1ccc(-n2c3c(cc(C(=O)NNc4ccccc4C)c2=O)C(=O)CC(C)(C)C3)cc1,?,-11%,8%,11%
COc1ccc(F)cc1C(=O)C1CCCN(Cc2cn(C)c3ccccc23)C1 (stereo unspecified),3.5µM*,-39%,?,6%
COc1ccc(S(=O)(=O)N2CCCCCC2)cc1NC(=O)Cc1cccc(C(F)(F)F)c1,10µM*,-18%,5%,8%
CCOC(=O)c1cnc(-n2nc(C)cc2C)nc1Nc1ccc(C)cc1,?,i,?,0%
Cc1cc(OCCNCCO)cc(C)c1Cl,8.9µM*,-15%[57.5 µM],82%,0%
